Pf apPOL inh: Pf-apPOL DNA polymerase inhibition; AID 1794808; 210,000 tested, 0.25% active; inhibition, % at 10 µM; Recombinant Pf-apPOL, molecular beacon fluorescence, 1.5 h
mHTT CaM bind: mHTT-calmodulin interaction abrogation | inhibition, % at 15 µM | P42858 | 190,000 tested, 3.6% active | AID 1671202 | AlphaScreen His-mHTT/GST-CaM binding, luminescence
Target sequence (P42858 whole entry, looked up, change not shown): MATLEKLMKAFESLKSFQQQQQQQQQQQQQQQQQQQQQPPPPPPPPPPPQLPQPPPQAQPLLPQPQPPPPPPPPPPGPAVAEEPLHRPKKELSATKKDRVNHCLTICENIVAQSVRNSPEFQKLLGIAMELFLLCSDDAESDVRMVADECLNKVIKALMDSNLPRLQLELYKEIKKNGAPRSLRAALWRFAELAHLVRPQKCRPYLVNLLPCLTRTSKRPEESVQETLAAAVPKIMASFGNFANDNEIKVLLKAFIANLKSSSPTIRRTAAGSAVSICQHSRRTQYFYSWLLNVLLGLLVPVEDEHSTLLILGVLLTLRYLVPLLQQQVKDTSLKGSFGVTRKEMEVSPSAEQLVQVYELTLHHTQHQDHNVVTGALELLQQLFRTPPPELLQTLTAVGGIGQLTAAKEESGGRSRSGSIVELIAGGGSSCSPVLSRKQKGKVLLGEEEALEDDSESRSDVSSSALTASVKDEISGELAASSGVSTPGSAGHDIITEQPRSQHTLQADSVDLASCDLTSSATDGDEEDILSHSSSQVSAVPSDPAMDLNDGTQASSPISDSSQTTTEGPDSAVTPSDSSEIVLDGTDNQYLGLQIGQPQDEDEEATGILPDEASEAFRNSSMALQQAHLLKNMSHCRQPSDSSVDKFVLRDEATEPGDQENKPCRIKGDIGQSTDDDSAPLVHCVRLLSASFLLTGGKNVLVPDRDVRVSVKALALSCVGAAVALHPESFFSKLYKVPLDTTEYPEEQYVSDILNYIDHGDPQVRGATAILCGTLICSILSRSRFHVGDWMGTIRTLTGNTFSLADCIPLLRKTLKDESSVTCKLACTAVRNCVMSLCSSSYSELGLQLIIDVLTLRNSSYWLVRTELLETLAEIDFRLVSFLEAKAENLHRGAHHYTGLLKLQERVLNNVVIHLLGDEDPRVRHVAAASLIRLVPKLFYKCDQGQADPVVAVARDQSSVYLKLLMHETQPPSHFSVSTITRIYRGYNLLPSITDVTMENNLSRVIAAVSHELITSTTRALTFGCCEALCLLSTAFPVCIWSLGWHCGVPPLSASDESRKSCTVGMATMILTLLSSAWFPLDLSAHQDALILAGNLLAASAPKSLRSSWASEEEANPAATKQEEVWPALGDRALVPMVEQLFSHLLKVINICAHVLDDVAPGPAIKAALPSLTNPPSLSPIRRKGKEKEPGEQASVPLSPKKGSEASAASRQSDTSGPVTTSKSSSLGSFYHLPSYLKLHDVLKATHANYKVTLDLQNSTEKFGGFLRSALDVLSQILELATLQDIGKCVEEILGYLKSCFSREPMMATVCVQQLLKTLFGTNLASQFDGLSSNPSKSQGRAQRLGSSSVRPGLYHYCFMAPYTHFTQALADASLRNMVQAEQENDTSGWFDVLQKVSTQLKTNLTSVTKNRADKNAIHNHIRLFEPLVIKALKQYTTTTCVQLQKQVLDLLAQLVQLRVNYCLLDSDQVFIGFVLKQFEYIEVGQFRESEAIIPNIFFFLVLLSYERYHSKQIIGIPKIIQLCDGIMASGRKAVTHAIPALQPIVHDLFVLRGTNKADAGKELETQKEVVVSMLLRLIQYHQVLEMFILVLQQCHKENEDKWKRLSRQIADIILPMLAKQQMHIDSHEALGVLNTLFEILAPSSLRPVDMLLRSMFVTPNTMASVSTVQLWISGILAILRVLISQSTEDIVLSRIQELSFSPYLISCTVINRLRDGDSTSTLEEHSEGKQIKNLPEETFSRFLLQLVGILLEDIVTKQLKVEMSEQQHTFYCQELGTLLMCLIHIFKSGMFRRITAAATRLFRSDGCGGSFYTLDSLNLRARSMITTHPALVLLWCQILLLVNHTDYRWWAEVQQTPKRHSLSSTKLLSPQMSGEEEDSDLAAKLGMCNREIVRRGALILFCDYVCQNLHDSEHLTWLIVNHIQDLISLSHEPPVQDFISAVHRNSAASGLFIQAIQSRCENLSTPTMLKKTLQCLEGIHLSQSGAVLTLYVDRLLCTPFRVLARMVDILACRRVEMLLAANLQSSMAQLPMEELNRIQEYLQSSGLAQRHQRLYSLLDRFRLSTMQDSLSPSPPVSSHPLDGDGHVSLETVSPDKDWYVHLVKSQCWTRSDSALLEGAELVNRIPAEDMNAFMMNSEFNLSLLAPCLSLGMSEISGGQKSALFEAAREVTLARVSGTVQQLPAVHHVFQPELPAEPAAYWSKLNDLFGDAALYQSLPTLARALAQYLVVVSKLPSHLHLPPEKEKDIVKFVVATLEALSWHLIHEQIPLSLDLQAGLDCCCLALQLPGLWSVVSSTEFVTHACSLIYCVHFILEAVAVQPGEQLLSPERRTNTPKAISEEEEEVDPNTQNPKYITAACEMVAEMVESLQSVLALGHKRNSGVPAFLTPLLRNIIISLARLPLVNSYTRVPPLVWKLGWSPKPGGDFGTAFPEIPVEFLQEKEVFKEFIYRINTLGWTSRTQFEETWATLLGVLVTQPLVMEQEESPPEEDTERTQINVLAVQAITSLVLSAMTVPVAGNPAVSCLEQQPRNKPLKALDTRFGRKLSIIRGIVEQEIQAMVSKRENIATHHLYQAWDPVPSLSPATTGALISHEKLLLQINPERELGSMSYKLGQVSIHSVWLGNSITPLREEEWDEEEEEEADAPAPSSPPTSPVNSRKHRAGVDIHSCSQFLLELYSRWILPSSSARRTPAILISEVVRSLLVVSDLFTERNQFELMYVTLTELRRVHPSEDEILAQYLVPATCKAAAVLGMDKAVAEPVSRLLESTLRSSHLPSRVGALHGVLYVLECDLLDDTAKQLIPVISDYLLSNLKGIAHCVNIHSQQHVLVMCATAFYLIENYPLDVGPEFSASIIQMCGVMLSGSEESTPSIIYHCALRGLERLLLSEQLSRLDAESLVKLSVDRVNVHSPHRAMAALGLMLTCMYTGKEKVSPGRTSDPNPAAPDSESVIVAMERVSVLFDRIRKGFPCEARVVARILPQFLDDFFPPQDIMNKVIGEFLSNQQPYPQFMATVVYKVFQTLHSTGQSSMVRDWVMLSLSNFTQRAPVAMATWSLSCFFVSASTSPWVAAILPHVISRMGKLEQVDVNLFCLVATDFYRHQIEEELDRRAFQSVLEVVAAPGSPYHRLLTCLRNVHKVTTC
Of the large screens only hits and unclear results are named; the others gave an inactive call. In the library only some 3.6% were active in any assay of this set; here they are far more common. Rule as the data show it: active = inhibition above about 50%; inactive = the rest.

COc1cccc(NC(=O)CSc2nc3nc(C)c(Cc4ccccc4C)c(C)n3n2)c1	none
CCOc1ccc(Nc2nc(-c3ccc(OC)c(F)c3)cs2)cc1	none
Cc1cccc(NS(=O)(=O)c2cn(C)c3ncccc23)c1	Pf apPOL inh 88, mHTT CaM bind 59
COc1cccc(C(CC(=O)N2CCCC2)c2c[nH]c3ccccc23)c1 (configuration not stated)	none
c1ccc(-c2nnc3sc(C4CCCCC4)nn23)nc1	none (no result: Pf apPOL inh)
O=C(Cc1csc(Nc2ncccn2)n1)NCc1cccs1	none
COc1ccc(OC)c(C2C3=C(CC(C)(C)CC3=O)Nc3ccc4ncccc4c32)c1 (configuration not stated)	mHTT CaM bind 52
N#Cc1nc(-c2ccc(F)cc2)oc1N1CCOCC1	none
C[C@H]1CN(C2CCCCC2)C(=O)[C@@H]1CC(=O)Nc1ccccc1	none
Cc1nc2c(C(=O)NCc3ccco3)cnn2c(C)c1Cc1cccc(Cl)c1	none
c1cncc(C2Oc3ccccc3C3CC(c4cccs4)=NN32)c1 (configuration not stated)	none
O=C(CCc1ccccc1)Nc1c2c(nn1-c1ccc(F)cc1)CS(=O)(=O)C2	none
COc1ccc(SC[C@H](Cc2ccccc2)N2CCN(CC(C)C)CCC2=O)cc1	none
CC(=O)NC1=NC(=O)/C(=C\c2cc(C)c(C)cc2C)S1	none
CCOc1ccccc1C1CC(c2ccc(Cl)c(Cl)c2)Nc2nc(N)nn21 (configuration not stated)	mHTT CaM bind 100
CC(C)Oc1ccc(CC2CC(=O)NC2=O)cc1 (configuration not stated)	none
Cc1c(Br)c(C(F)(F)F)nn1CC(=O)NCc1ccc(Cl)cc1	none
COc1cc(C=CC(=O)N2CCC(CSCc3ccco3)CC2)cc(OC)c1OC	none
CC1=NC2SC=C(c3ccccc3Cl)N2C(=O)C1 (configuration not stated)	none (no result: mHTT CaM bind)
CCc1nnc(-c2cccn2CC(=O)Nc2ccc(F)cc2)o1	none
O=C(Nc1c2c(nn1-c1ccc(F)cc1)CSC2)c1ccc(Br)o1	mHTT CaM bind 58.0
Clc1ccc(SCCCCn2ccnc2)cc1	none
Cc1ccc(NC(=O)c2oc3ccc(S(=O)(=O)N4CCCC4)cc3c2C)cc1C	none
CC1=NN(c2ccccc2)C(=O)/C1=C/c1ccc(-c2ccc([N+](=O)[O-])cc2)o1	none
O=[N+]([O-])c1cccc(C(Nc2ccccn2)c2ccc3cccnc3c2O)c1 (configuration not stated)	mHTT CaM bind 100
COCCN(Cc1ccsc1)C(=O)Nc1ccccc1C(F)(F)F	none
OCc1nc2ccccc2n1Cc1ccccc1	none
CCOc1ccc(S(=O)(=O)N=C2C=C(Nc3ccc(O)cc3)C(=O)c3ccccc32)cc1	mHTT CaM bind 94.0
CCCCC1C(=O)N(c2ccccc2)N(c2ccccc2)C1=O	none (no result: mHTT CaM bind)
COc1ccc(C2=NC3(CCCCC3)N(CC(=O)Nc3ccc(F)c(F)c3)C2=O)cc1	mHTT CaM bind 98
CN(C)S(=O)(=O)Oc1ccc(C#N)cc1	none (no result: mHTT CaM bind)
CCCNC(=O)c1sc2c(Cl)c(OC)ccc2c1Cl	mHTT CaM bind 100
COC(=O)CCN1C(=O)C(=Cc2ccc(O)c(OC)c2)SC1=S	none
Cc1cc(C)cc(S(=O)(=O)N2CCCC(C)(C(=O)NCc3ccccc3)C2)c1 (configuration not stated)	none
Cc1ccccc1OCC(=O)N1CCCC2(C1)Nc1ccccc1NC2=NC(C)(C)C (configuration not stated)	mHTT CaM bind 75
CCN1CCN(C(=O)C2CCCN(c3cnn(Cc4ccccc4)c(=O)c3)C2)CC1 (configuration not stated)	none
COc1ccc(C(NC(=O)CC(C)C)c2ccc3cccnc3c2O)cc1OC (configuration not stated)	none
COc1ccc(Cl)cc1Nc1nc(-c2sc(N)nc2C)cs1	mHTT CaM bind 82
O=C(c1cccs1)N1CCCC(c2nnc(-c3ccc4c(c3)OCO4)o2)C1 (configuration not stated)	none
COc1ccc(-c2cc3ccccn3c2)c(OC)c1	mHTT CaM bind 75
N=c1sc2ccccc2n1-c1ccccc1	none (no result: mHTT CaM bind)
COc1ccc(-c2ccc(C(=O)N3CCCCC3)s2)c(OC)c1OC	none
Cc1c(C(=O)N2CCN(c3ccc(Cl)cc3[N+](=O)[O-])CC2)oc2ccccc12	mHTT CaM bind 61
c1ccc(-c2nc(SCC3COc4ccccc4O3)oc2-c2ccccc2)cc1 (configuration not stated)	none (no result: Pf apPOL inh)
Cc1cccc2c3c([nH]c12)CCC(NC(=O)CC(C)C)C3 (configuration not stated)	none
Oc1c(C(Nc2ccc(F)cc2)c2ccncc2)ccc2cccnc12 (configuration not stated)	mHTT CaM bind 100
O=C(Nc1ccc(Cl)cc1)c1cc(S(=O)(=O)NC2CCCC2)ccc1F	none
COc1ccc(-n2c(=O)c3c4c(sc3n3cnnc23)CCCC4)cc1	none
COc1cc(OC)c2c(-c3ccccc3)cc(=O)oc2c1C(CCN1CCCC(C)C1)c1ccc2c(c1)OCO2 (configuration not stated)	mHTT CaM bind 100
O=C(O)CCC(=O)Nc1ccc(Cl)c(NC(=O)Cc2ccccc2)c1	none
Cc1ccc(N2NC(=O)/C(=C\c3cccc([N+](=O)[O-])c3)C2=O)cc1Cl	mHTT CaM bind 77
CC(C)C(=O)NC(c1ccco1)c1cc([N+](=O)[O-])c2cccnc2c1O (configuration not stated)	mHTT CaM bind 100
Cc1ccc(CN2CCC(CNC(=O)C3CCN(c4nccc(C)n4)CC3)CC2)cc1	none
COc1ccc(NC(=O)c2c(NC(=O)CNCc3ccco3)sc3c2CCC3)cc1	none
O=C(/C=C/c1ccccc1)Nc1c2c(nn1-c1ccc([N+](=O)[O-])cc1)CSC2	mHTT CaM bind 56.0
CCOc1ccc(NC(=O)c2c(NC(=O)CNCC3CCCO3)sc3c2CCC3)cc1 (configuration not stated)	none
O=C(CSc1ccc(-c2ccccn2)nn1)Nc1nc2ccccc2s1	mHTT CaM bind 89
CC(C)(C)N=C1Nc2ccccc2NC12CCCN(C(=O)c1ccncc1)C2 (configuration not stated)	none
Cc1nc(-c2nnc(NC(=O)c3cc(Cl)cc(Cl)c3)o2)cs1	none
CSc1nnc2c(n1)OC(c1ccncc1)Nc1ccc(Br)cc1-2 (configuration not stated)	mHTT CaM bind 54
COc1ccccc1N1C(=N)S/C(=C\c2ccc(Br)c([N+](=O)[O-])c2)C1=O	mHTT CaM bind 57
Cc1nn(Cc2ccc(Cl)cc2)c(C)c1NC(=O)c1noc2c1CCCCC2	mHTT CaM bind 67.2
COc1ccc2c(c1)c(=O)oc1c(C)c(OCc3cc(C(=O)O)oc3C)ccc12	none
CC1(C)CC(=O)C2=C(C1)c1c(ccc3ncccc13)NC2c1ccc(Br)cc1 (configuration not stated)	none
CC(=O)N1CCCC(c2ccnc(Nc3ccc(F)cc3)n2)C1 (configuration not stated)	none
CC(=O)NC1=NC(=O)/C(=C/c2ccc(F)cc2)S1	none
O=C1N=C(N2CCCCC2)S/C1=C/C1=Cc2ccccc2OC1	mHTT CaM bind 66.0
COc1ccc([N+](=O)[O-])cc1NC(=O)c1ccccc1NS(=O)(=O)c1ccc(C)cc1	none
COc1cccc(CNC(=O)CN2C(=O)NC3(CCC(C)CC3)C2=O)c1OC (configuration not stated)	none
COc1ccc(-c2ccccc2)cc1NCc1cccs1	mHTT CaM bind 55
COc1cc(OC)c(C2C(C#N)=C(N)SC(N)=C2C#N)cc1OC	mHTT CaM bind 71 (no result: Pf apPOL inh)
O=C(Nc1ccc2c(c1)OCCO2)C1CC(=O)N(CCc2c[nH]c3ccc(Cl)cc23)C1 (configuration not stated)	mHTT CaM bind 76
COc1ccccc1NC(=O)C1=C(C)Nc2nc3ccccc3n2C1c1cccnc1 (configuration not stated)	none
COc1ccc(C(C[N+](=O)[O-])c2c[nH]c3ccccc23)cc1 (configuration not stated)	none
COc1ccccc1Oc1ccc2c(c1)C(=O)N(c1cccc3ncccc13)C2=O	mHTT CaM bind 75
CC(CCC(=O)N=Nc1c(O)[nH]c2ccc(Cl)cc12)C1CCC2C3C(O)CC4CC(O)CCC4(C)C3CCC12C (configuration not stated)	none
Cc1ccc(O)c(NC(=O)C2CC(c3cccc(Br)c3)=NO2)c1 (configuration not stated)	none

Source: PubChem BioAssay (University of Kansas High Throughput Screening Laboratory)
